Experimental data from the supplement of paper PMC10646978.
± gives the standard deviation.

Each molecule was assayed on RAW-Dual (murine macrophage reporter line) (assay: NF-kB reporter (SEAP) activity fold change vs agonist alone; higher = enhanced NF-kB activity). Conditions: modulator concentration 10 µM; agonist: CpG ODN 1826 0.5 ug/mL.
Summary of the method: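 In 384-well plates holding 50 000 RAW-Dual murine macrophage reporter cells per well, compound at 10 μM final was pre-incubated for 1 hour at 37 °C, after which a PRR agonist was added overnight. Supernatant SEAP read with QUANTI-Blue at 620 nm absorbance reported NF-κB, and Lucia luciferase read with QUANTI-Luc luminescence reported IRF. Fold change values come from dividing each reporter signal by the mean of agonist-only control wells on the same plate, averaged over replicate plates with propagated errors.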

Compound	NF-kB reporter
Cc1nc(C(=O)NCC(=O)O)c(O)c2ccc(Oc3ccccc3)cc12	0.856 ± 0.12
CCN(CCO)CCCC(C)Nc1ccnc2cc(Cl)ccc12.O=S(=O)(O)O (stereo not given)	0.877 ± 0.037
COc1ccccc1C(=O)Nc1ccc(-c2nc3cc(C)ccc3o2)cc1	0.794 ± 0.063
Cc1c(F)cc(C(=O)NC2CC2)cc1-c1ccc(C(=O)NCC(C)(C)C)cn1	0.825 ± 0.21
CNC(=O)C(=O)Nc1cc(Cl)ccc1C	1.07 ± 0.18
CC(C)(C)C(=O)NCc1cccnc1-c1cccnc1	0.968 ± 0.052
O=C(NN=Cc1ccc([N+](=O)[O-])s1)c1ccc(Br)cc1	0.968 ± 0.083
Cc1cc(=O)n(CC(=O)N2CCC(c3ccccc3F)S(=O)(=O)CC2)cn1 (stereo not given)	1.01 ± 0.06
Br.Cc1ccc(Sc2ccccc2N2CCNCC2)c(C)c1	0.328 ± 0.078
CCOC(=O)C1=C(C)NC(C)=C(C(=O)OC)C1c1ccc(Cl)cc1 (stereo not given)	0.607 ± 0.14
O=C(Nc1nc2ccc(Cl)cc2s1)c1ccc(Br)s1	0.998 ± 0.062
CC(=O)c1c(C(C)=O)c(C)n(-c2ccccc2N)c1C	1.04 ± 0.081
O=Cc1ccc(OCc2cccc([N+](=O)[O-])c2)c(Br)c1	0.777 ± 0.091
COc1ccccc1N1CCN(CC(O)COc2cccc3ccccc23)CC1 (stereo not given)	0.878 ± 0.22
CC(=O)Nc1ccc(CC(=O)N2C3C=CCC2CC3)cc1 (stereo not given)	1.32 ± 0.32
Cc1occc1C(=O)Nc1ccc([N+](=O)[O-])cc1Cl	0.88 ± 0.079
CC(=O)N1CCN(C(=O)Cn2cnc(-c3ccc(C)cc3)cc2=O)CC1	0.929 ± 0.095
O=C(Oc1ccc(C=Nc2ccc([N+](=O)[O-])cc2)cc1)c1ccccc1	0.769 ± 0.061
NC(=O)NCC(N)C(=O)O (stereo not given)	0.988 ± 0.082
CCCCc1oc2ccccc2c1C(=O)c1cc(I)c(OCCN(CC)CC)c(I)c1.Cl	0.471 ± 0.038

Compound	NF-kB reporter
CN(C)c1ccc(C=NN2C(=O)c3cccc4cccc(c34)C2=O)cc1	1 ± 0.21
COC(=O)C1=CN(CC2CCCO2)C=C(C(=O)OC)C1c1ccccc1OC (stereo not given)	0.826 ± 0.066
CN(C)C1C(O)=C(C(N)=O)C(=O)C2(O)C(O)=C3C(=O)c4c(O)cccc4C(C)(O)C3CC12.Cl (stereo not given)	1.11 ± 0.097
COc1ccccc1N1CCN(CCCNc2cc(=O)n(C)c(=O)n2C)CC1.Cl	1.2 ± 0.3
O=C(CCCCCN1C(=O)c2cccc3cccc(c23)C1=O)NO	1.71 ± 0.32
O=C(Nc1cc(C(F)(F)F)cc(C(F)(F)F)c1)c1ccco1	0.816 ± 0.11
CO[C@@]1(NC(=O)CSCC#N)C(=O)N2C(C(=O)[O-])=C(CSc3nnnn3C)CS[C@@H]21 [Prestw-700]	0.993 ± 0.095
Cc1nnc(NC(=O)c2cccc([N+](=O)[O-])c2)s1	1.03 ± 0.084
COc1ccc(C2=CC(=Cc3cccc(OC)c3OC)C(=O)O2)c(OC)c1	1.21 ± 0.3
Cc1ccc(NC(=O)CN2C(=O)c3ccccc3C2=O)c(C(=O)O)c1	0.789 ± 0.077
CCC(C)(C)C(=O)O[C@H]1C[C@@H](C)C=C2C=C[C@H](C)[C@H](CC[C@@H]3C[C@@H](O)CC(=O)O3)[C@H]21	2.33 ± 0.12
Cc1ccc(C(=O)NC(=S)Nc2nc(-c3cccc([N+](=O)[O-])c3)cs2)cc1C	1.02 ± 0.12
O=C(NCCN1CCOCC1)c1ccc(Cl)cc1	1.37 ± 0.2
Cl.O=C1NCC2(CCN(CCc3ccccc3)CC2)O1	0.582 ± 0.028
CCCc1nc2ccccc2c(NC(=O)CN2CCOCC2)c1CC.O=C(O)C(=O)O	1.01 ± 0.078
CC(C)(C)c1ccc(C(=O)Nc2nc3ccc([N+](=O)[O-])cc3s2)cc1	1.06 ± 0.085
C1N2CN3CN1CN(C2)C3	1.07 ± 0.085
O=S(=O)(Nc1ccnc2ccccc12)c1ccccc1	0.928 ± 0.075
Cc1cc2c(cc1S(N)(=O)=O)S(=O)(=O)CCC2	1.02 ± 0.094
C[C@H](N[C@@H](CCc1ccccc1)C(=O)O)C(=O)N1CCC[C@H]1C(=O)O.O.O	1.15 ± 0.086
